PubChem BioAssay (EPA / NIEHS)
Records with an inconclusive call do not appear. Activity calls are given as the source filed them. How the source made its calls: active means hit-call score of the fitted dose curve at least 0.9, where 1 is the maximum; inconclusive means response in the unintended direction; inactive means score below 0.9.

Key:
[1] = TOX21_p53_BLA_p2_viability: Viability Assessment in the Tox21 HCT-116 p53 Agonism Beta-lactamase Assay, Phase 2 (AID 2283591);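 further: compound exposure lasted 16 h at 37 °C; actives lower the ATP signal meaning cytotoxicity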
In short: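 HCT-116 p53-bla cells (4000/well) rested 5 h at 37C, then received compounds in DMSO (217-fold dilution) for 16 h at 37C, 5% CO2. After the CCF4 read, CellTiter-Glo was added; ATP luminescence was read after 30 min at room temperature.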

[2] = target: Cellular tumor antigen p53 (Homo sapiens) (UniProt P04637); test: TOX21_p53_BLA_p2_ratio: Tox21 HCT-116 p53 Agonism Beta-lactamase Assay, Ratio, Phase 2 (AID 2283592)
In short: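 In this cell-based reporter format, HCT116 cells were dosed with chemicals delivered from DMSO by 217-fold dilution and incubated 16 h at 37C. Emission at 460 and 530 nm after 2 h CCF4-AM loading provided the ratio, fitted upward versus DMSO.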

[3] = TOX21_p53_BLA_p3_viability: Viability Assessment in the Tox21 HCT-116 p53 Agonism Beta-lactamase Assay, Phase 3 (AID 2283593);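 further: cells exposed to compound for 16 h before reading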
In short: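 HCT-116 cells (4000/well) rested 5 h at 37C, then got DMSO compounds by pin tool (217-fold dilution) for 16 h at 37C, 5% CO2. After the bla read, CellTiter-Glo was added and luminescence read at 30 min, room temperature.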

[4] = target: Cellular tumor antigen p53 (Homo sapiens) (UniProt P04637); test: TOX21_p53_BLA_p3_ratio: Tox21 HCT-116 p53 Agonism Beta-lactamase Assay, Ratio, Phase 3 (AID 2283596)
In short: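 HCT116 p53-bla cells (4000/well) given compound in DMSO (217-fold dilution) after 5 h, incubated 16 h at 37C. CCF4-AM substrate 2 h at room temperature; 460/530 nm emission ratio, gain fitted against DMSO.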

[5] = TOX21_p53_BLA_p4_viability: Viability Assessment in the Tox21 HCT-116 p53 Agonism Beta-lactamase Assay, Phase 4 (AID 2283597);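 further: hits lower the luminescence signal meaning cytotoxicity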
In short: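 We seeded HCT116 p53 reporter cells at 4000/well and waited 5 h. We then added compounds in DMSO at a 217-fold dilution and incubated for 16 h. Viability was read as CellTiter-Glo luminescence after 30 min at RT.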

[6] = target: Cellular tumor antigen p53 (Homo sapiens) (UniProt P04637); test: TOX21_p53_BLA_p5_ratio: Tox21 HCT-116 p53 Agonism Beta-lactamase Assay, Ratio, Phase 5 (AID 2283599)
In short: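 HCT-116 cells carrying a p53-inducible beta-lactamase reporter were seeded at 4000 cells/well and dosed after 5 h with compound in DMSO (217-fold dilution). After 16 h at 37C, CCF4-AM substrate was added for 2 h, and the 460/530 nm emission ratio was scored as gain-of-signal versus DMSO.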

[7] = TOX21_p53_BLA_p5_viability: Viability Assessment in the Tox21 HCT-116 p53 Agonism Beta-lactamase Assay, Phase 5 (AID 2283600)
In short: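 Compounds, pinned from DMSO at 217-fold dilution, were left on the cells for 16 h. The viability endpoint was ATP content measured by CellTiter-Glo luminescence, where falling signal reflects cytotoxicity.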

[8] = target: Cellular tumor antigen p53 (Homo sapiens) (UniProt P04637); test: TOX21_p53_BLA_p4_ratio: Tox21 HCT-116 p53 Agonism Beta-lactamase Assay, Ratio, Phase 4 (AID 2283601)
In short: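 HCT116 cells carrying an inducible beta-lactamase reporter were plated at 4000 cells/well, rested 5 h, then exposed to compounds in DMSO (217-fold dilution) for 16 h at 37C. CCF4-AM substrate was loaded 2 h at room temperature; 460/530 nm emission ratio scored gain-of-signal versus DMSO.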

Cellular tumor antigen p53 (Homo sapiens), sequence (P04637 whole entry, looked up): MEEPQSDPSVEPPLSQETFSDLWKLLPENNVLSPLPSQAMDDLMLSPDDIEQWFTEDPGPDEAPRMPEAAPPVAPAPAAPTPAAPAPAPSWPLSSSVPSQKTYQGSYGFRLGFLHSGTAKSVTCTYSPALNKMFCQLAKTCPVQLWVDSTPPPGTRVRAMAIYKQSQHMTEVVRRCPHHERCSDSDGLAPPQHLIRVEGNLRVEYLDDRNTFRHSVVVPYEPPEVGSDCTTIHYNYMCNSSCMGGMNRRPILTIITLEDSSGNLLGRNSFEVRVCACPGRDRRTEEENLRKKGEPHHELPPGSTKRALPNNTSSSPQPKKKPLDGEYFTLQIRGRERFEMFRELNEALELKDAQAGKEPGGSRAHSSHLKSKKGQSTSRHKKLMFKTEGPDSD

| SMILES | outcome [1] | AC50 [2] | outcome [3] | AC50 [4] | outcome [5] | AC50 [6] | outcome [7] | AC50 [8] | AC50 [3] | outcome [6] | outcome [8] | outcome [2] | outcome [4] | AC50 [1] | AC50 [5] | AC50 [7] |
| --- | --- | --- | --- | --- | --- | --- | --- | --- | --- | --- | --- | --- | --- | --- | --- | --- |
| O=c1ccc2cc(O[C@@H]3O[C@H](CO)[C@@H](O)[C@H](O)[C@H]3O)c(O)cc2o1 | inactive | 10.3 µM (active) | inactive | 12 µM (active) | inactive | 10.3 µM (active) | inactive | 10.9 µM (active) | – | – | – | – | – | – | – | – |
| Nc1ccc(Cc2ccc(N)c(Cl)c2)cc1Cl | inactive | 68.5 µM (active) | – | 71.5 µM (active) | inactive | – | inactive | – | 77.1 µM (active) | inactive | inactive | – | – | – | – | – |
| O=P1(N(CCCl)CCCl)NC(OO)CCO1 (configuration not stated) | inactive | – | inactive | – | inactive | – | inactive | – | – | inactive | inactive | inactive | inactive | – | – | – |
| Fc1ccc(C(OCCN2CCN(CCCc3ccccc3)CC2)c2ccc(F)cc2)cc1 | – | 33.7 µM (active) | – | 24.9 µM (active) | – | 40.4 µM (active) | – | 39 µM (active) | 31 µM (active) | – | – | – | – | 33 µM (active) | 25.1 µM (active) | 38.4 µM (active) |
| Cc1ccccc1 | inactive | – | inactive | – | inactive | – | inactive | – | – | inactive | inactive | inactive | inactive | – | – | – |
| CC(=O)C=Cc1ccc2c(c1)OCO2 | inactive | 18.1 µM (active) | inactive | 62.8 µM (active) | inactive | 71 µM (active) | inactive | 51.2 µM (active) | – | – | – | – | – | – | – | – |
| [Cl][Hg][c]1ccccc1 | – | 0.553 µM (active) | – | 8.93 µM (active) | – | 10.9 µM (active) | – | 0.672 µM (active) | 2.88 µM (active) | – | – | – | – | 0.576 µM (active) | 0.624 µM (active) | 2.95 µM (active) |
| O=[N+]([O-])c1ccc([As](=O)(O)O)cc1 | inactive | – | inactive | – | inactive | – | inactive | – | – | inactive | inactive | inactive | inactive | – | – | – |
| C[C@@H](Cc1ccccc1)NCCC(c1ccccc1)c1ccccc1 | inactive | – | inactive | – | – | – | inactive | – | – | inactive | inactive | inactive | inactive | – | 12.5 µM (active) | – |
